Marburg entry inh = blocks Marburg virus binding to or entry into cells; Potency, µM (titrated, usually from 37.8 µM), inactives show at the top dose activity change, negative = inhibition, usual class: inhibitors; Marburg virus pseudotyped entry inhibition, cell reporter; AID 540276; 300,000 compounds, 1.8% hits; calls by dose curve; tested in HEK293 cells; also: potency is read from the fitted curve at half-maximal effect; % is scaled to controls: 0 for no effect and ±100 for the full control effect
LASV entry inh = Lassa virus entry inhibition; Lassa virus pseudotype entry inhibition, cell reporter; Potency, µM (series often up to 37.9 µM), for inactives: at the highest dose activity change, negative = inhibition, usual class: inhibitors; 300,000 compounds, 1.2% hits; AID 540256; calls by dose curve; tested in HEK293 cells; also: potency is read from the fitted curve at half-maximal effect; % is scaled to controls: 0 for no effect and ±100 for the full control effect; nearly all actives have a fitted effect of over 50% in size
Shiga toxin inh = blocks Shiga toxin action in Vero cells; Vero cells, Shiga toxin protein synthesis inhibition reporter; inhibition, % at 38.7 µM; 290,000 compounds, 9.2% hits; AID 2315; in the data active = inhibition mostly above about 28%, no sharp cut-off; inactive = mostly below about 43%; also: 0% is about no effect
Cycloheximide cs = counter-screen for Shiga toxin inhibitors: cycloheximide protein synthesis inhibition; cell reporter, cycloheximide protein synthesis inhibition counterscreen; max response, %; 300,000 compounds, 12% hits; AID 2314; in the data active = max response mostly above about 13%, no sharp cut-off; inactive = mostly below about 14%; also: read at 38.3 µM for the half of the compounds with a filed dose; 0% is about no effect
AMA1-RON2 inh = inhibitors of Plasmodium falciparum AMA1-RON2 interaction; AlphaScreen AMA1-biotinylated RON2 peptide binding; Potency, µM (highest dose often 58.2 µM), without a hit: at the top dose activity change, negative = inhibition, usual class: inhibitors; 360,000 compounds, 0.2% hits; AID 720542; active = well fitted inhibition curve with a large enough effect; inconclusive = small, poorly fitted or top-dose-only effect; inactive = no such curve, though single readings can be large or run the other way;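 also: potency is read from the fitted curve at half-maximal effect; 0% = vehicle wells and -100% = peptide control; nearly all actives have a fitted effect of over 45% in size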
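AMA1 (3D7) with his tag at 25 nM final met compounds first, then biotinylated RON2 peptide at 25 nM; detection used donor plus acceptor beads, 10 µg/mL apiece, read by AlphaScreen after 30 min at room temperature.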
Starred values were filed as active, the others as inactive; ? = inconclusive; · = no result given; + = active, no number; [ ] = dose if it differs, or a comment. The full list was thinned out, with hits kept by preference.

SMILES	Marburg entry inh	LASV entry inh	Shiga toxin inh	Cycloheximide cs	AMA1-RON2 inh
c1ccc(N2CCN(c3ncnc4[nH]ncc34)CC2)cc1	·	0%[46.1 µM]	·	·	·
Cc1ccc(N2C(=O)c3ccccc3C2=O)cc1C	-2%	12%	26	13	-6%
O=C(Oc1ccc2c(c1)OCO2)c1ccc(F)cc1Cl	?	?	137*	72*	6%
O=C(NC1CCCC1)C(C1CC1)n1c(-c2ccnc3ccccc23)nc2ccccc21 (stereo not drawn)	·	·	·	·	10%
O=C(COC(=O)c1ccccc1Nc1ccccc1)NCc1ccccc1	15%	8%	-4	-1	-1%
COC(=O)c1cc(-c2ccc(Cl)cc2)n[nH]1	·	·	47*	38*	21%
CC(C)c1ccc(N=Cc2c(O)c3ccccc3oc2=O)cc1	·	·	64*	60*	126%
N#C/C(=C/C1=C(N2CCOCC2)C(=C/c2ccc(Cl)cc2Cl)/CC1)C(=O)Nc1ccccc1F	1%[46.1 µM]	-6%[46.1 µM]	·	·	0%
CCC(NC(=O)c1cccc(Cn2cc([N+](=O)[O-])cn2)c1)c1ccc(C(C)C)cc1 (stereo not drawn)	?	-11%	7	11*	5%
O=C(c1ccccc1Cl)N(C(=O)c1ccccc1Cl)c1nccc(-c2cccs2)n1	?	-9%	1	-2	15%
CC(=O)Cn1ncc(N(C)Cc2ccccc2)c(Cl)c1=O	?	-10%[46.1 µM]	64*	48*	-1%
Cc1ccc(-c2cc(N)nc(-c3ccccc3)c2)cc1	-24%[46.1 µM]	-15%	60*	28*	-23%
CSc1ccc(CN(C)CC(=O)NC(C)c2ccccc2)cc1 (stereo not drawn)	?	?	-9	14	-25%
C=CCNc1nc(-c2ccc([N+](=O)[O-])cc2)cs1	?	-1%	63*	56*	-26%
COc1ccc(-c2nn(-c3ccccc3)cc2CNC(=O)c2cccc([N+](=O)[O-])c2)cc1	4%[46.1 µM]	3%	12	15*	-8%
Cc1ccc(-c2onc3ccc(Br)cc23)cc1	18%[46.1 µM]	8%[46.1 µM]	-4	11	-9%
COc1ccc(C(=O)NN=C2CCCC2)cc1OC	-2%[46.1 µM]	-1%[46.1 µM]	-2	-2	84%
Cc1ccc(-c2cc(N)n(-c3ccccc3)n2)cc1	4%	19%	80*	66*	6%
COC(=O)NNC(=O)CCCOc1ccc(Cl)cc1Cl	0%	11%	6	4	2%
COc1cccc(N(CC(=O)N2CCCC2)S(C)(=O)=O)c1	·	·	·	-3	-4%
N#Cc1ncc(N=Cc2ccc(N(CCCl)CCCl)cc2)s1	0.79µM*	0.71µM*	·	·	2%
Brc1cccc(-c2nc(-c3ccncc3)no2)c1	?	9%	12	11	4%
COc1ccc(C(=O)Nc2ccc3c(c2)OCCO3)cc1Br	·	·	34*	19*	-18%
CC(=O)Nc1cc(-c2ccc(C(=O)NC3CC3)cc2)cn2c(-c3ccc(F)c(Cl)c3)cnc12	·	·	·	·	31%
NC(=O)C1CCN(C(=O)c2cc(-c3ccc(Cl)s3)nc3ccccc23)CC1	·	·	·	·	0%
SMILES	Marburg entry inh	LASV entry inh	Shiga toxin inh	Cycloheximide cs	AMA1-RON2 inh
COc1ccc(-c2nc(-c3cccc(C(F)(F)F)c3)no2)cc1OC	25%	2%	-10	-4	10%
N/C(=N\OC(=O)c1ccc(Br)cc1)c1cccc([N+](=O)[O-])c1	·	·	20*	26*	0%
CNC(=O)c1[nH]cnc1C(=O)Nc1ccc(C)cc1	·	·	9	9	72%
CC(=O)c1ccc(-c2nnc(CCC(=O)N3CCCC(C(=O)CC(C)C)C3)o2)s1 (stereo not drawn)	·	·	80*	34*	-1%
CCCc1cc(C(=O)NC2CCCN(Cc3ccccc3F)C2)no1 (stereo not drawn)	?	?	-4	-2	-8%
CCOC(=O)c1c(C)n(-c2ccc(C)cc2)c2c(C(C(C)=O)C(=O)O)c(Br)c(O)c(O)c12 (stereo not drawn)	-29%	?	-16	13	-26%
CCc1ccc(C(=O)Cc2cc3cccc(OC)c3oc2=O)cc1	·	·	64*	28*	7%
CCOC(=O)C1CCCN(C(=O)c2ccc3ccccc3c2)CC1 (stereo not drawn)	·	·	·	·	7%
COc1ccc(CCNC(=O)c2c(N)n(CCN3CCOCC3)c3nc4ccccc4nc23)cc1OC	?	18µM*	-3	-5	19%
Cc1nc(-c2ccc3c(c2)CCC(=O)N3)cs1	7%[46.1 µM]	9%	65*	29*	-1%
CCOc1ccc(/C=C/C(O)=C2/C(=O)N(C)C3(C)CC2c2ccccc2O3)cc1OC (stereo not drawn)	?	3.5µM*	-12	-5	-12%
Cc1nn(C)cc1/C=N\NC(=O)c1csc2c1CCCC2	?	-8%	65*	65*	11%
Cc1ccc(Nc2nc(-c3ccccc3)nc3ccccc23)cc1	·	26%[46.1 µM]	·	·	·
O=C(Nc1ccc2c(c1)OCCO2)N1CCN(Cc2ccccc2)CC1	0%[46.1 µM]	0%	61*	38*	-15%
O=C(Nc1cccc(F)c1)c1ccc2c(c1)OCO2	?	-3%	69*	59*	-2%
CCSc1nc(N)c2c3c(sc2n1)CCC3	17%	8%	61*	21*	-7%
CCc1nc(SCc2cc(=O)c3cc(F)ccc3[nH]2)n[nH]1	·	3%[46.1 µM]	·	·	·
COc1ccc(C(=O)NC(C)c2cnn(-c3ccccn3)c2C)o1 (stereo not drawn)	?	-4%	-10	-1	46%
Cc1nc(SCc2ccccc2)n[nH]1	·	·	14	13*	-9%
COc1ccc(C(CCNCc2ccc(F)cc2)c2ccc(F)cc2)cc1 (stereo not drawn)	15µM*	?	-26	-8	25%
COc1ccccc1-c1noc(-c2ccc(NCc3cccnc3)c([N+](=O)[O-])c2)n1	10%[46.1 µM]	5%[46.1 µM]	·	·	·
COc1cccc(/C=N/N2CCOCC2)c1O	?	15%[46.1 µM]	+	24*	14%
Cc1nc(Cl)sc1C(=O)Nc1ccc2ccccc2c1	?	?	192*	66*	-16%
O=c1c2c3c(sc2ncn1/N=C/c1ccco1)CCCC3	30%	?	76*	12	-5%
COC(=O)c1ccc(CN2C(=O)NC3(CCC(C)CC3)C2=O)cc1 (stereo not drawn)	?	-1%	120*	53*	1%
SMILES	Marburg entry inh	LASV entry inh	Shiga toxin inh	Cycloheximide cs	AMA1-RON2 inh
COCCNC(=O)c1cc2cc3ccc(OC)cc3nc2o1	·	·	50	42*	13%
Cn1nnc2cc(C(=O)Nc3ccc4ccccc4c3)ccc21	-15%[46.1 µM]	13%	108*	36*	18%
N#C/C(=C/c1ccc(N2CCCCC2)o1)C(=O)Nc1ccc2ccccc2c1	?	11%	88*	40*	-6%
c1ccc2c(Oc3ccc4c(c3)OCO4)nncc2c1	?	-9%	76*	29*	2%
COc1ccc2cc3cc(C(=O)NCC4CCCO4)oc3nc2c1 (stereo not drawn)	12%	?	46*	19	7%
O=C(NCCC1=CCCCC1)C1CC(=O)N(Cc2ccccc2)C1 (stereo not drawn)	-3%	13%	0	1	48%
CCCCCCCCCCCCCCCC[n+]1cccc(C(=O)N(CC)CC)c1	7.1µM*	11µM*	-13	-1	0%
CC(C)C(NS(=O)(=O)c1ccc2c(c1)oc(=O)n2C)C(=O)NCCc1ccccc1 (stereo not drawn)	1%[46.1 µM]	19%[46.1 µM]	·	·	·
O=C(NCc1csc(-c2cccs2)n1)Nc1ccc(F)cc1F	·	·	21	7	4%
CCOc1ccccc1CNc1nc2ccccc2n1C	·	·	10	7	1%
Cc1nc2ccc(-c3nc4ccccc4[nH]3)cc2[nH]1	-17%[46.1 µM]	?	60*	35*	-28%

Assay outcomes deposited in PubChem BioAssay by National Center for Advancing Translational Sciences (NCATS).
